Assay results published in PubChem BioAssay (Tox21).
Values joined by “and” are separate entries in the source; they are usually repeats but may differ in a detail not shown here. Equal entries are not always repeated. Records with an inconclusive call do not appear. Active and inactive are the calls of the source. Unless noted, the call rests on the fitted dose curve; in most records, active means well fitted curve in the direction sought with a large enough effect in the repeat runs; inconclusive means weak or mixed curves; inactive means no such curve, though single readings can be large; an effect the other way counts as inactive or inconclusive.

Assays:
[1] = qHTS assay to identify small molecule agonists of the hypoxia (HIF-1) signaling pathway - cell viability counter screen (AID 1224844; calls by dose curve; further: nearly all actives have a fitted effect of over 50% in size; further: potency means the concentration at half of the fitted maximal effect)
Method in brief: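 Tox21 10K compounds were added to HRE-bla ME-180 cells (0.5% dialyzed FBS) and incubated 17 hrs at 37C; ATP-based CellTiter-Glo luminescence then reported cell viability in the same wells.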

[2] = qHTS assay to identify small molecule agonists of H2AX (AID 1224845; active means well fitted activation curve with a large enough effect in the signal ratio in the repeat runs, not every such curve was filed as active; the % refers to the signal ratio; further: potency means the concentration at half of the fitted maximal effect)
Method in brief: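 Wild-type CHO-K1 cells plated overnight, then exposed 3 hr at 37C to compounds at 15 concentrations (0.76% DMSO). Lysed, then HTRF anti-pH2AX(S139)-cryptate/anti-H2AX-d2 detection after 24 hr at room temperature; emissions 665 and 620 nm.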

[3] = qHTS assay to identify small molecule agonists of H2AX - cell viability counter screen (AID 1224847; calls by dose curve; further: nearly all actives have a fitted effect of over 30% in size; further: potency means the concentration at half of the fitted maximal effect)
Method in brief: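 Compounds tested at 15 concentrations were incubated 3 hr at 37C with wild-type CHO-K1 cells; cellular ATP-based luminescence (CellTiter-Glo) indicated viability.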

[4] = qHTS RealTime-Glo MT Cell Viability Assay in HepG2 cells - 24 hour (AID 1224867); further: nearly all actives have a fitted effect of over 50% in size; further: potency means the concentration at half of the fitted maximal effect
Method in brief: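 HepG2 cells were seeded at 600 cells/well together with NanoLuc luciferase and a cell-permeant prosubstrate, preincubated 5 h at 37 C/5% CO2, then pin-dosed with compounds in DMSO. Nonlytic luminescence from viable cells was read at each time point.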

[5] = A CellTox Green Cytotoxicity Assay to monitor cytotoxicity in HEK293 cells - 0 hour (AID 1224869); further: nearly all actives have a fitted effect of over 50% in size; further: potency means the concentration at half of the fitted maximal effect
Method in brief: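 Cytotoxicity was tracked continuously in HEK293 cells by a DNA-binding dye excluded from viable cells. Compounds were transferred in DMSO 5 h after seeding; fluorescence was recorded at intervals up to 40 h.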

[6] = qHTS RealTime-Glo MT Cell Viability Assay in HepG2 cells - 40 hour (AID 1224870); further: nearly all actives have a fitted effect of over 50% in size; further: potency means the concentration at half of the fitted maximal effect
Method in brief: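 HepG2 cells mixed with RealTime-Glo MT reagents (NanoLuc plus cell-permeant prosubstrate) were seeded at 600 cells/well, incubated 5 h at 37 C/5% CO2, then pinned with compounds in DMSO; nonlytic luminescence tracked viability during 40 h treatment.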

[7] = qHTS RealTime-Glo MT Cell Viability Assay in HEK293 cells - 32 hour (AID 1224868); further: nearly all actives have a fitted effect of over 50% in size; further: potency means the concentration at half of the fitted maximal effect
Method in brief: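 HEK293 cells were seeded at 600 cells/well together with NanoLuc luciferase and cell-permeant prosubstrate, preincubated 5 h at 37 C/5% CO2, then given compound in DMSO by pintool. Luminescence from viable-cell prosubstrate reduction was read repeatedly over 40 h.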

[8] = qHTS assay to identify small molecule antagonists of the estrogen related receptor (ERR) signaling pathway from Tox21 library (AID 1224848); further: nearly all actives have a fitted effect of over 50% in size; further: potency means the concentration at half of the fitted maximal effect
Method in brief: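 Screening used an ERR reporter line supplied by NTP, exposed for 18 h at 37 C to library compounds delivered in DMSO. Signal was luciferase luminescence developed with ONE-Glo at room temperature for 30 min.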

[9] = qHTS assay to identify small molecule agonists of the estrogen related receptor (ERR) signaling pathway from Tox21 library (AID 1224849; calls by dose curve; further: nearly all actives have a fitted effect of over 15% in size); conditions: ERR reporter cell line, ONE-Glo luciferase, 18 h; at 92.4 µM (top of the series) unless noted
Method in brief: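 Agonist signal is luciferase luminescence from an ERR reporter cell line treated 18 h at 37 C with DMSO-dissolved compounds, read 30 min after ONE-Glo addition at room temperature.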

[10] = qHTS assay to identify small molecule agonists of the hypoxia (HIF-1) signaling pathway (AID 1224846; active means well fitted activation curve with a large enough effect in the signal ratio in the repeat runs, not every such curve was filed as active; the % refers to the signal ratio)
Method in brief: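 Steps: seed ME-180 HRE-bla cells (2,000/well, 0.5% dialyzed FBS); incubate 5 hrs at 37C; pin-transfer compounds or DMSO; incubate 17 hrs; add LiveBLAzer B/G substrate CCF4-AM; measure reporter activation by FRET.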
On the % scale 0 is the no-effect control and ±100 the full control effect.

CC(Cc1ccc(O)cc1)NCC(O)c1cc(O)cc(O)c1 (configuration not stated)
inactive: Potency [1] | Potency [2] | Potency [3] | Potency [4] | Potency [5]

CC1(C)[C@H](/C=C2\CCSC2=O)[C@@H]1C(=O)OCc1coc(Cc2ccccc2)c1
inactive: Potency [1] | Potency [2] | Potency [4] | Potency [5] | Potency [6]

O.O.O.O.O.O.O.O=S(=O)([O-])[O-].[Co+2]
inactive: Potency [1] | Potency [2] | Potency [3] | Potency [4] | Potency [5] | Potency [6]

CCOC(=O)Cc1ccccc1
inactive: Potency [1] | Potency [2] | Potency [3] | Potency [4] | Potency [7] | Potency [5] | Potency [6]

COP(=S)(OC)Oc1ccc([N+](=O)[O-])c(C)c1
inactive: Potency [1] | Potency [2] | Potency [3] | Potency [4] | Potency [7] | Potency [6]

CCC[CH2][Sn]([CH2]CCC)([O]C(C)=O)[O]C(C)=O
active: Potency [1] 0.986 µM | Potency [2] 906 nM | Potency [8] 0.0617 µM | Potency [4] 0.278 µM | Potency [6] 0.175 µM
inactive: activity change, positive = activation [9] -79.9%

CCOP(=O)(OCC)Oc1nc(Cl)c(Cl)cc1Cl
inactive: Potency [1] | Potency [2] | Potency [3] | Potency [4] | Potency [7] | Potency [5]

CC(C)[C@@H](Nc1ccc(C(F)(F)F)cc1Cl)C(=O)OC(C#N)c1cccc(Oc2ccccc2)c1 (some centres not stated)
inactive: Potency [1] | Potency [2] | Potency [4] | Potency [7] | Potency [5]

C=Cc1cccc(CCl)c1
inactive: Potency [1] | Potency [2] | Potency [3] | Potency [4] | Potency [7] | Potency [5] | Potency [6]

CN1[C@@H]2CC[C@H]1CC(O)C2 (some centres not stated)
inactive: Potency [1] | Potency [2] | Potency [3] | Potency [4] | Potency [7] | Potency [5] | Potency [6]

CCOP(=S)(NC(C)C)Oc1ccccc1C(=O)OC(C)C (configuration not stated)
inactive: Potency [2] | activity change, positive = activation [9] -39.6% | Potency [5]
active: Potency [1] 6.16 µM | Potency [8] 30.6 µM | Potency [7] 43.6 µM

CCCCN(CCCC)C(=S)[S-].CCCCN(CCCC)C(=S)[S-].[Ni+2]
inactive: Potency [1] | Potency [2] | Potency [8] | activity change, positive = activation [9] -0.422% [at 42.5 µM] | Potency [4] | Potency [7] | Potency [6]

Brc1cccc(-c2ccccc2)c1
inactive: Potency [1] | Potency [10] | Potency [8] | activity change, positive = activation [9] -0.973% | Potency [4] | Potency [7] | Potency [5] | Potency [6]

O=S1OCC2C(CO1)C1(Cl)C(Cl)=C(Cl)C2(Cl)C1(Cl)Cl (configuration not stated)
active: Potency [1] 48.9 µM | Potency [2] 89.9 µM and 101 µM | Potency [3] 101 µM and 89.7 µM | Potency [4] 54.9 µM | Potency [7] 21.9 µM and 38.9 µM
inactive: Potency [6]

CCOP(=S)(OCC)SC(CCl)N1C(=O)c2ccccc2C1=O (configuration not stated)
inactive: Potency [1] | Potency [10] | Potency [3] | activity change, positive = activation [9] -14.9% | Potency [4] | Potency [7] | Potency [5] | Potency [6]

CN1C(=O)[C@@H](NC(=O)c2cc3ccccc3[nH]2)N=C(c2ccccc2)c2ccccc21
inactive: Potency [1] | Potency [2] | Potency [3] | activity change, positive = activation [9] -21.2% [at 42.5 µM] | Potency [7] | Potency [5] | Potency [6]

COC(=O)N(OC)c1ccccc1COc1ccn(-c2ccc(Cl)cc2)n1
inactive: Potency [1] | Potency [2] | Potency [4] | Potency [5]
active: Potency [8] 0.137 µM | Potency [7] 21.9 µM

CC(=O)[O][Pb]([c]1ccccc1)([c]1ccccc1)[c]1ccccc1
inactive: activity change, positive = activation [9] -77.1%
active: Potency [1] 1.38 µM | Potency [2] 800 nM | Potency [8] 0.545 µM | Potency [4] 1.1 µM | Potency [7] 0.49 µM | Potency [6] 0.871 µM

COc1ccc2c(c1OC)C(=O)O[C@@H]2[C@H]1c2cc3c(cc2CCN1C)OCO3
inactive: Potency [1] | Potency [2] | Potency [3] | Potency [4] | Potency [7] | Potency [6]

CCC[CH2][Sn]([CH2]CCC)([CH2]CCC)[CH2]CCC
active: Potency [1] 11 µM | Potency [2] 8000 nM | Potency [8] 13.7 µM | Potency [4] 6.16 µM | Potency [5] 49 µM | Potency [6] 4.9 µM

CC(C)C(Nc1ccc(C(F)(F)F)cc1Cl)C(=O)OC(C#N)c1cccc(Oc2ccccc2)c1 (configuration not stated)
inactive: Potency [1] | Potency [2] | Potency [3] | Potency [4] | Potency [7] | Potency [5] | Potency [6]

[O]=[Cr](=[O])([OH])[O][Cr](=[O])(=[O])[OH]
inactive: Potency [5]
active: Potency [1] 2.78 µM and 12.3 µM | Potency [2] 101000 nM | Potency [3] 90.6 µM | Potency [7] 4.41 µM and 4.36 µM

COC(=O)/C=C(\C)OP(=O)(OC)OC
inactive: Potency [1] | Potency [2] | Potency [3] | activity change, positive = activation [9] -31.3% | Potency [4] | Potency [7] | Potency [5]

C[N+]1(C)[C@@H]2CC[C@H]1CC(OC(=O)C(CO)c1ccccc1)C2 (some centres not stated)
inactive: Potency [1] | Potency [2] | Potency [4] | Potency [7] | Potency [5]

O=C(N[C@H]1N=C(c2ccccc2F)c2cccc3c2N(CC3)C1=O)c1cc2ccccc2[nH]1
inactive: Potency [1] | Potency [2] | Potency [3] | Potency [4] | Potency [7] | Potency [5]
